The target of assay [1] is Transcription factor E2F1 (Homo sapiens) (UniProt Q01094). Nature of the assay: ATG_E2F_CIS: Attagene CIS-FACTORIAL HepG2 Assay for human E2F Transcription Factor 1 (AID 2282935). The following applies: HepG2 Attagene cis-reporter, E2F reporter RNA transcripts; actives raise or lower the signal. An outline of the steps: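 In this cis-factorial format, endogenous factor activity drives transfected reporters in HepG2; transcripts collected at 24 h are quantified by fluorescence after RT-PCR and capillary separation.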

Assay [2] is described as follows: ATG_E_Box_CIS: Attagene CIS-FACTORIAL HepG2 Assay for human Enhancer Box (E-box) (AID 2282936). The following applies: HepG2 E-box cis-reporter transcription, actives raise or lower the signal. In short, it runs like this: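 Measured 24 h post-dosing in HepG2 cells transfected with multiple cis-regulated reporter units, signal being reporter mRNA induction detected by fluorescent RT-PCR with capillary electrophoresis; gain or loss fitted against DMSO.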

Assay [3] can be described thus: ATG_M_61_CIS: Attagene CIS-FACTORIAL HepG2 Assay for M61 Transcription Factor (Internal Marker) (AID 2282937). The following applies: HepG2 Attagene CIS-FACTORIAL M61 internal marker reporter; actives raise or lower the signal. In short, it runs like this: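 Using transiently transfected HepG2 liver cells, reporter transcript levels were assessed 24 h post-dosing by RT-PCR and capillary electrophoresis. Changes in either direction were fitted relative to DMSO controls.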

Assay [4] is described as follows: ATG_EGR_CIS: Attagene CIS-FACTORIAL HepG2 Assay for human Early Growth Response 1 (EGR1) (AID 2282938). The following applies: HepG2 Attagene CIS-FACTORIAL EGR reporter mRNA; actives raise or lower the signal. In short, it runs like this: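 Fluorescent capillary-electrophoresis signal of reporter cDNA fragments serves as read-out. HepG2 cells bear transiently transfected cis-promoter reporter units and are exposed 24 h; gain- or loss-of-signal is fitted against DMSO.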

The nature of assay [5]: ATG_M_19_CIS: Attagene CIS-FACTORIAL HepG2 Assay for M19 Transcription Factor (Internal Marker) (AID 2282939). The following applies: HepG2 Attagene CIS-FACTORIAL M19 internal marker reporter; actives raise or lower the signal. In short, it runs like this:
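HepG2 cells transiently transfected with cis-regulated multiplexed reporter units, dosed 24 h. Reporter mRNA quantified by RT-PCR and capillary electrophoresis; internal background marker fitted bidirectionally versus DMSO.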

Assay [6] can be described thus: ATG_ERE_CIS: Attagene CIS-FACTORIAL HepG2 Assay for Estrogen Response Element (ERE) (AID 2282940). The following applies: HepG2 ERE cis-reporter, Attagene RNA transcript; actives raise or lower the signal. In short, it runs like this:
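HepG2 cells transiently transfected with multiplexed cis-element reporter units, measuring endogenous transcription factor activity; ERE reporter mRNA quantified after 24 h exposure by RT-PCR, fluorescent labelling, HpaI digestion and capillary electrophoresis. Bidirectional change versus DMSO.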

Assay [7] can be described thus: ATG_Ets_CIS: Attagene CIS-FACTORIAL HepG2 Assay for human Erythroblast Transformation Specific (ETS) (AID 2282941). The following applies: HepG2 ETS cis-reporter transcription, actives raise or lower the signal. An outline of the steps: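 Endogenous transcription factor activity read as reporter mRNA via RT-PCR and capillary electrophoresis, with gain or loss fitted bidirectionally against DMSO. Human HepG2 liver cells, transiently transfected CIS reporter constructs, 24 h exposure.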

The target of assay [8] is Hepatocyte nuclear factor 3-beta (Homo sapiens) (UniProt Q9Y261). Nature of the assay: ATG_FoxA2_CIS: Attagene CIS-FACTORIAL HepG2 Assay for human Forkhead box A2 (FOXA2) (AID 2282942). The following applies: HepG2 cis-reporter transcription factor activity, 24 h; actives raise or lower the signal. An outline of the steps:
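Fluorescence signal of reporter cDNA fragments, separated by capillary electrophoresis, reflects endogenous transcription factor activity in transfected HepG2 after 24 h. Both increases and decreases fitted against DMSO.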

A short description of assay [9]: ATG_FoxO_CIS: Attagene CIS-FACTORIAL HepG2 Assay for human Forkhead box O (FoxO) (AID 2282943). The following applies: HepG2 Attagene cis-reporter, FoxO element, mRNA; actives raise or lower the signal. In short, it runs like this:
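Values reflect reporter mRNA induction or loss in HepG2 cells 24 h post-dosing, fitted bidirectionally with DMSO as negative control and baseline. Detection used RT-PCR and fluorescence capillary electrophoresis.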

The nature of assay [10]: ATG_GATA_CIS: Attagene CIS-FACTORIAL HepG2 Assay for human GATA Binding Protein (AID 2282944). The following applies: HepG2 GATA cis-element reporter, Attagene multiplex mRNA; actives raise or lower the signal. In short, it runs like this: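 HepG2 cells transiently transfected with multiplexed cis-element reporter units measure endogenous GATA activity; after 24 h compound exposure, reporter mRNA quantified by RT-PCR and capillary electrophoresis. Changes fitted in both directions vs DMSO.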

The text below walks through data of PubChem BioAssay (EPA / NIEHS).

Values joined by “and” are separate entries in the source; they are usually repeats but may differ in a detail not shown here. Equal values may be shown once. Active and inactive are the calls of the source. The calls were made as follows: active = hit-call score of the fitted dose curve at least 0.9, where 1 is the maximum; inactive = score below 0.9.

Chain of Transcription factor E2F1 (Homo sapiens) (Q01094 whole entry, looked up): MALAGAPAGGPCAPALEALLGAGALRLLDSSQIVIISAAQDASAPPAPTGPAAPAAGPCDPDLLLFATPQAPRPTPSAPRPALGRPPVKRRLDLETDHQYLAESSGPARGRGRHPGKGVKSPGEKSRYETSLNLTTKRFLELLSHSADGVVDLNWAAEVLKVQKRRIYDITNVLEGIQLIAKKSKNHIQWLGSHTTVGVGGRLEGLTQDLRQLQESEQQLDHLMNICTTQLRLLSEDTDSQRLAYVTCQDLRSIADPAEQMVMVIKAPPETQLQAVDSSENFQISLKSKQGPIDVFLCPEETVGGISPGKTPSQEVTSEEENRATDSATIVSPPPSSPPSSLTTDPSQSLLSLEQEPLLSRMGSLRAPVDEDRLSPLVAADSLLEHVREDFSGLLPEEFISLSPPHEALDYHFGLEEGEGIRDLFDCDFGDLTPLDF
Chain of Hepatocyte nuclear factor 3-beta (Homo sapiens) (Q9Y261 whole entry, looked up, the tested form may be a part): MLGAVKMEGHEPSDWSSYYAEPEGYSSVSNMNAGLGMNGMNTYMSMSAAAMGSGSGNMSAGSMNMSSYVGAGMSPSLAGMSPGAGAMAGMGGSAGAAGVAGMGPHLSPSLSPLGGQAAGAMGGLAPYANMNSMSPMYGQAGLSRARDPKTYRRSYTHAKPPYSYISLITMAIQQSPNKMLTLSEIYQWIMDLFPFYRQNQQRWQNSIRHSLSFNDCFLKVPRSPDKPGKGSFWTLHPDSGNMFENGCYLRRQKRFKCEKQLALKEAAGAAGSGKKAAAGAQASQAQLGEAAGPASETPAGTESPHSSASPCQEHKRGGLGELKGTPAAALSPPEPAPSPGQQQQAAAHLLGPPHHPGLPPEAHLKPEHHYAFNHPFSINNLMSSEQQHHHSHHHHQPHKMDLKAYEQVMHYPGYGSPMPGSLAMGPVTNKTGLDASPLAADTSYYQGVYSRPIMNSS

On to `CN(C)Cc1ccccc1O`, for which the result in assay [1], in assay [2], in assay [3], in [4], in assay [5] and in assay [6] was inactive. For the same compound, the outcome in [7], in assay [8], in [9] and in assay [10] was inactive.

As to `[Co]`, the call in assay [1], in assay [2], in [3], in [4], in [5] and in assay [6] was inactive. Also, the compound was classed as inactive in [7], in assay [8], in assay [9] and in assay [10].

In the case of `Cc1ccc(S(=O)(=O)OCC(F)(F)C(F)(F)C(F)(F)C(F)(F)C(F)(F)C(F)F)cc1`, the call in assay [1], in assay [2], in [3], in assay [4], in assay [5] and in assay [6] was inactive. The compound was called inactive in assay [7], in [8], in [9] and in assay [10].

In the case of `CCCCCCCCC(F)(F)C(F)(F)C(F)(F)C(F)(F)C(F)(F)C(F)(F)F`, the call in assay [1], in [2], in assay [3], in assay [4], in [5] and in assay [6] was inactive. Moreover, the call in assay [7], in assay [8], in [9] and in assay [10] was inactive.

Regarding `FC(F)(F)C(F)(F)C(F)(F)C(F)(F)C(F)(F)C(F)(F)C(F)(F)C(F)(F)CCS`, the compound was classed as inactive in assay [1], in assay [2], in assay [3], in [4], in assay [5] and in assay [6]. Further, the outcome in assay [7], in assay [8], in assay [9] and in [10] was inactive.

The term AC50 denotes the midpoint of the concentration-response curve, whichever way the signal moves. As to `OCC(F)(F)C(F)(F)C(F)(F)C(F)(F)C(F)(F)C(F)(F)F`, the AC50 in assay [1] is 234 µM (active); in assay [2] it was 150 µM (active); in [4] it was 248 µM (active); in assay [7], 236 µM (active). Also, the outcome in assay [3], in assay [5], in assay [6], in assay [8], in assay [9] and in assay [10] was inactive.

For the compound `CCCCCCS`, the call in [1], in assay [2], in assay [3], in assay [4], in assay [5] and in assay [6] was inactive. Moreover, the compound was called inactive in assay [7], in [8], in assay [9] and in assay [10].

As for `FC(F)(F)C(F)(F)C(F)(F)C(F)(F)C(F)(F)C(F)(F)C(F)(F)I`, the compound was called inactive in assay [1], in [2], in [3], in [4], in assay [5] and in assay [7]. Also, the compound was called inactive in assay [8], in assay [9] and in assay [10]. Also, the AC50 in [6] is 5.59 µM (active).

On to `CCCCOCCOCCOC(=O)CCCCC(=O)OCCOCCOCCCC`, for which the outcome in [1], in assay [2], in [3], in assay [4], in assay [5] and in assay [6] was inactive. The compound was classed as inactive in assay [7], in assay [8], in assay [9] and in [10].

As for `O=S(=O)(O)c1ccc2ccccc2c1`, the outcome in assay [1], in assay [2], in assay [3], in assay [4], in [5] and in assay [6] was inactive. The compound was classed as inactive in assay [7], in assay [8], in [9] and in assay [10].

For the compound `O=C(O)C(F)(OC(F)(F)C(F)(OC(F)(F)C(F)(OC(F)(F)C(F)(F)C(F)(F)F)C(F)(F)F)C(F)(F)F)C(F)(F)F` (stereo not given), the outcome in assay [1], in assay [2], in [3], in assay [4], in assay [5] and in [6] was inactive. In addition, the compound was classed as inactive in [7], in assay [8], in assay [9] and in assay [10].

As to `FC(F)(F)C(F)(F)C(F)(F)CI`, the compound was classed as inactive in assay [1], in assay [2], in assay [3], in assay [4], in assay [5] and in assay [6]. Further, the outcome in [7], in assay [8], in assay [9] and in assay [10] was inactive.

As for `C=CC(=O)OCC(F)(F)C(F)(F)C(F)(F)C(F)(F)C(F)(F)C(F)(F)C(F)(F)F`, the compound was classed as inactive in assay [1], in [2], in [3], in assay [4], in [5] and in assay [7]. The compound was called inactive in assay [8], in assay [9] and in assay [10]. Moreover, the AC50 in [6] was 21 µM (active).

Regarding `O=C(C=Cc1ccccc1)OCC=Cc1ccccc1`, the call in assay [1], in assay [2], in assay [3], in [4], in assay [5] and in assay [6] was inactive. Also, the compound was classed as inactive in assay [7], in assay [8], in [9] and in [10].

With `C=CC/C=C/C/C=C/C/C=C/C`, the compound was called inactive in assay [1], in assay [2], in [3], in assay [4], in assay [5] and in assay [6]. The compound was classed as inactive in [7], in assay [8], in assay [9] and in [10].

For the compound `CCCCOc1ccc(N)cc1`, the compound was classed as inactive in [1], in assay [2], in assay [3], in assay [4], in [5] and in assay [6]. Moreover, the compound was called inactive in assay [7], in assay [8], in assay [9] and in assay [10].

As to `O=S(=O)(OCC(F)F)C(F)(F)F`, the compound was classed as inactive in assay [1], in assay [2], in assay [3], in [4], in [5] and in assay [6]. In addition, the compound was classed as inactive in [7], in assay [8], in assay [9] and in [10].

In the case of `O=S(=O)(O)C(F)(F)C(F)(F)C(F)(F)C(F)(F)C(F)(F)C(F)(F)C(F)(F)F`, the compound was classed as inactive in assay [1], in [2], in assay [3], in assay [4], in assay [5] and in assay [7]. In addition, the result in [8], in [9] and in [10] was inactive. In addition, the AC50 in assay [6] was 48.4 µM (active) and 69.9 µM (active).

In the case of `CCCCCCCOC(=O)c1ccccc1C(=O)OCCCCCCC`, the call in [1], in assay [2], in [3], in [4], in assay [5] and in assay [6] was inactive. Besides, the compound was classed as inactive in [7], in assay [8], in [9] and in [10].

As to `C#C[C@]1(O)CC[C@H]2[C@@H]3CCc4cc(OC)ccc4[C@H]3CC[C@@]21C`, the compound was classed as inactive in assay [1], in [2], in assay [3], in assay [4], in [5] and in assay [7]. In addition, the compound was classed as inactive in assay [8], in assay [9] and in [10]. In addition, the half-maximal activity concentration (AC50) in assay [6] was 0.00935 µM (active).

For the compound `CO[Si](OC)(c1ccccc1)c1ccccc1`, the compound was called inactive in [1], in assay [2], in assay [3], in [4], in [5] and in assay [7]. Besides, the call in assay [8], in assay [9] and in assay [10] was inactive. In [6], the AC50 is 72.8 µM (active).

With `COC(OC(C)=O)c1ccccc1` (stereo not given), the compound was called inactive in assay [1], in [2], in [3], in assay [4], in [5] and in [6]. Moreover, the compound was called inactive in assay [7], in assay [8], in assay [9] and in [10].

Regarding `OCC(F)(F)C(F)(F)C(F)(F)C(F)F`, the call in assay [1], in assay [2], in assay [3], in [4], in assay [5] and in assay [6] was inactive. Further, the compound was called inactive in assay [7], in assay [8], in [9] and in [10].
